Assay outcomes (PubChem BioAssay)
12-LOX inh – ALOX12 (human) lipoxygenase inhibition | actives 1.1% (n = 580,000) | P18054 | purified 12hLO, xylenol orange hydroperoxide absorbance | Potency, µM (series often up to 108 µM), inactives show top-dose activity change, negative = inhibition, usual class: inhibitors; also: potency is read from the fitted curve at half-maximal effect; % is scaled to controls: 0 for no effect and ±100 for the full control effect
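Purified human 12hLO at 150 nM in 25 mM Hepes, 0.01% Triton X-100, pH 7.0, preincubated 15 min at room temperature with compound. Reaction started with 40 uM arachidonic acid, 30 min at room temperature. Hydroperoxide measured by Fe-xylenol orange, 573/405 nm absorbance ratio.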
IDH1 R132H inh – human IDH1 R132H inhibition; IDH1-R132H enzyme, NADPH consumption, diaphorase/resazurin fluorescence; Potency, µM (doses to about 76.6 µM), inactives show top-dose activity change, negative = inhibition, actives largely listed as inhibitors; actives 0.093% (n = 390,000); AID 602179; also: potency is read from the fitted curve at half-maximal effect; % is scaled to controls: 0 for no effect and ±100 for the full control effect; nearly all actives have a fitted effect of over 65% in size
Target sequence (O75874 whole entry R132H, stated change not applied): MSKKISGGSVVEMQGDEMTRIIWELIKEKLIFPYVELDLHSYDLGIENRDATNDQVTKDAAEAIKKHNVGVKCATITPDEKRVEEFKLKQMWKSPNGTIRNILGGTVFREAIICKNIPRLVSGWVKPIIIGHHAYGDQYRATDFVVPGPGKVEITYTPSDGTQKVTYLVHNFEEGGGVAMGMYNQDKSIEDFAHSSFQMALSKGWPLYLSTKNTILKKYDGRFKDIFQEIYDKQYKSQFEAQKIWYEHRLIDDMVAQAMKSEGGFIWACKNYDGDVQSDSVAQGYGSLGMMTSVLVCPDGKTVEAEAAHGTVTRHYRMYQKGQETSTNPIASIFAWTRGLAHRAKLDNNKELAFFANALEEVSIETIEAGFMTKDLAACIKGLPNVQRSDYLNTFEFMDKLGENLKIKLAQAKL
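IDH1-R132H (0.5 ug/mL) preincubated 30 min with compound, then NADPH (0.016 mM) and alpha-KG (2 mM) added; 80 min at RT, pH 7.5. Remaining NADPH coupled via diaphorase/resazurin to fluorescence (540/590 nm); concentration-response curves normalized to no-enzyme control.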
Nrf2 inh – Nrf2 pathway inhibition | AID 504444 | Potency, µM (doses to about 46 µM), inactives show top-dose activity change, negative = inhibition, hits mostly inhibitors | actives 2.1% (n = 360,000) | A549 ARE-Fluc reporter, luciferase luminescence, 18-24 h; also: potency is read from the fitted curve at half-maximal effect; % is scaled to controls: 0 for no effect and ±100 for the full control effect; nearly all actives have a fitted effect of over 60% in size
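Reporter: ARE-Fluc in A549. Exposure: 18-24 h, 37 °C, 5% CO2, 5% FBS OPTI-MEM. Readouts: fluorescent cytotoxicity (CellTiter-Fluor), then luminescent Nrf2 signal after BugLite.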
A549 viability – kills or reduces viability of A549 cells in Nrf2 counter-screen. A549 ARE-Fluc cells, CellTiter-Fluor viability, 18-24 h. Potency, µM (titrated, usually from 46 µM), inactives show top-dose activity change, negative = cytotoxicity, hits mostly inhibitors. actives 0.16% (n = 390,000). AID 504648; also: potency is read from the fitted curve at half-maximal effect; % is scaled to controls: 0 for no effect and ±100 for the full control effect
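A549 ARE_Fluc cells in 5% FBS OPTI-MEM were exposed to compounds in concentration-response for 18-24 h at 37 deg C. Viability was read by CellTiter-Fluor fluorescence (Ex 405/Em 525) after 30 min, before the luciferase read.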
Nrf2 ARE act – activates Nrf2 signaling; AID 624171; Potency, µM (doses to about 46.1 µM), for inactives: at the highest dose activation, usual class: activators; actives 0.31% (n = 410,000); AREc32 ARE-luciferase reporter (MCF7-derived line), luminescence, 24 h; also: potency is read from the fitted curve at half-maximal effect; % of control where 0% means no effect; nearly all actives have a fitted effect of over 65% in size
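ARE activation measured as luciferase luminescence (Steady-Glo, 30 min RT) in AREc32_Fluc cells after 24 hr compound exposure at 37 deg C, 5% CO2; cells seeded overnight at 1000/well in OPTI-MEM, 5% FBS.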
LDHA inh – LDHA (human) enzyme inhibition; P00338; purified LDHA, NADH/diaphorase-resazurin fluorescence; active compounds read low; activity change, % (values are at about 110 or 230 µM); actives 0.15% (n = 480,000); in the data active = activity change below about -30%; inconclusive = mostly about -25% to -30%;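 also: plate controls were DMSO wells for no effect and wells without enzyme for full effect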
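Resorufin fluorescence (ex540/em590), read at 0 and 20 min after diaphorase/resazurin addition, reports the NADH left after a 5 min room-temperature reaction of 2 nM human LDH5 with 0.06 mM NADH and 0.2 mM pyruvate.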
Active calls of the source: *; ? = inconclusive; nt = not tested or not shown; ! = not active in a repeat; [ ] = another dose, or the depositor's remark. Only some compounds are listed: those with a hit (about 2.7% of all), similar ones and a draw of the others. Unless noted, calls follow the shape of the dose curve; as a rule, active = well fitted curve in the direction sought with a large enough effect; inconclusive = small, poorly fitted or top-dose-only effect, or another doubt; inactive = no such curve, though single readings can be large; an effect the other way counts as inactive or inconclusive.

SMILES	12-LOX inh	IDH1 R132H inh	Nrf2 inh	A549 viability	Nrf2 ARE act	LDHA inh
COc1cc(OC)cc(C(=O)OCc2nc(-c3ccc(OC(F)(F)F)cc3)no2)c1	-27%	nt	nt	nt	nt	3
COc1ccc(OCC(=O)NCc2ccco2)c(C(=O)O)c1	?	nt	nt	nt	nt	-6
Nc1nccnc1C(=O)NCCCC1CCCC1	6%	nt	nt	nt	nt	3
CC(=O)c1cccc(NS(=O)(=O)c2c(C)noc2C)c1	-27%	0%	-7%	-5%	0%	-6
S=c1[nH]nc(-c2ccc(Cl)cc2Cl)n1-c1ccc(Cl)cc1	13µM*	9%	-13%	-3%	0%	-3
O=C(Nc1cccnc1)c1cc(-c2ccccc2)nc2ccccc12	-28%	nt	nt	nt	nt	-6
S=C(NN=C(c1ccccc1)c1ccccn1)N(Cc1ccccn1)Cc1ccccn1	45µM*	3%	?	12µM*	3%	12
COC(=O)c1cc(C)sc1NC(=O)CC1Sc2ccc(C(F)(F)F)cc2NC1=O (stereo not drawn)	?	nt	nt	nt	nt	1
Oc1ccc(Cl)c2cccnc12	4.5µM*!	3%	?	-1%	15%	14
O=C(Nc1cccnc1)C1(F)C(F)(F)C(F)(F)C(F)(F)C(F)(F)C1(F)F	?	2%	nt	0%	10µM*	12
Cn1c(SCc2nc3ccccc3s2)nnc1-c1cccs1	?	10%	?	14%	23%	-5
Cc1cc(C(=S)N2CCOCC2)c(C)n1-c1ccc(Cl)cc1	20µM*	-1%	4%	3%	0%	-9
Cc1cc([N+](=O)[O-])ccc1NC(=O)CN1C2CCC1CC(NC(=O)NC13CC4CC(CC(C4)C1)C3)C2 (stereo not drawn)	41%	-3%	16µM*	-18%	0%	-15
Oc1c(Cl)cc(Cl)c2cccnc12	20µM*!	-5%	-26%	-9%	6%	6
CN(Cc1ccsc1)C(=O)C1CC=CCC1c1nc2ccccc2s1 (stereo not drawn)	?	nt	nt	nt	nt	-3
Cc1cc2c(c(SCC(=O)Nc3ccccc3)n1)C(=O)OC2	40%	nt	nt	nt	nt	-37*
CC(C)Cn1nc(C(=O)NCc2ccc(F)cc2)c2ccccc2c1=O	?	nt	nt	nt	nt	11
COC(=O)c1c(-c2ccc(F)cc2)csc1NC(=O)C1CCCO1 (stereo not drawn)	0%	-1%	18µM*	-4%	3%	-5
O=C(NCc1cc2ccccc2[nH]1)c1cn[nH]n1	?	nt	nt	nt	nt	8
Cc1ncc(-c2ccc(C)c(S(=O)(=O)Nc3cccc(Cl)c3)c2)o1	-18%	nt	nt	nt	nt	-6
NC(=O)NC(=O)COC(=O)c1cc(-c2ccco2)nc2ccccc12	14µM*	nt	nt	nt	nt	3
Cc1ccc(NC(=S)NN)cc1	?	nt	nt	nt	nt	-10
CC(=O)OCC(=O)[C@@]1(O)CC[C@H]2[C@@H]3CCC4=CC(=O)CC[C@]4(C)[C@@H]3C(=O)C[C@@]21C	-2%[57.4 µM]	nt	nt	nt	nt	nt
CN1/C(=C/C(=S)NC(=O)C2CCC2)C(C)(C)c2ccccc21	?	2%	-14%	-18%	0%	-4
COc1ccccc1NC(=O)c1ccc(NC(=O)c2ccco2)cc1	-13%	3%	?	4%	3%	-2
SMILES	12-LOX inh	IDH1 R132H inh	Nrf2 inh	A549 viability	Nrf2 ARE act	LDHA inh
Cc1cc(C)cc(NC(=O)c2ccc(S(=O)(=O)NCc3cccnc3)cc2)c1	-7%	0%	-16%	1%	4%	-8
Cc1oc(-c2ccccc2)nc1CC(=O)Nc1cc(F)ccc1F	-6%	nt	nt	nt	nt	3
COc1cc(C(=O)/C=C/c2cc(Br)c(O)c(OC)c2)ccc1OCC(=O)O	10µM*	nt	nt	nt	nt	23
Cc1ccc(OC2(C(=O)N3CCCC3c3nccs3)CCNCC2)cc1 (stereo not drawn)	18µM*	nt	nt	nt	nt	nt
c1coc(CN2CCN(Cc3ccc(OCc4ccncc4)cc3)CC2)c1	-6%	nt	nt	nt	nt	2
CC(C)NC(=O)C(C)N1CCN(S(=O)(=O)c2ccc3ccccc3c2)CC1 (stereo not drawn)	1.4µM*	15%	-18%	-1%	0%	?
COc1ccc(NC(=S)N/N=C2\CC(C)(C)Oc3ccc(O)cc32)cc1	32µM*	14%	7%	1%	4%	-2
CCc1ccc(NC(=O)Nc2ccc3c(c2)N(C)C(=O)CS3)cc1	-18%	-1%	16µM*	-11%	-2%	-2
Cn1c(N)c(C(C[N+](=O)[O-])c2c(F)cccc2Cl)c(=O)n(C)c1=O (stereo not drawn)	12%	16%	11%	-5%	16µM*	-1
N#Cc1ccc(OCC(=O)c2ccc3c(c2)CCCC3)cc1	5%	nt	nt	nt	nt	6
Cc1ccc(NC(=S)NC(=O)C2CCCC2)c(Br)c1	35µM*	-12%	?	6%	5%	-4
CCOc1ccccc1C(=O)NC12CC3CC(CC(C3)C1)C2	?	nt	nt	nt	nt	10
Cc1nnc(NC(=O)Nc2ccc(C)c(C)c2)s1	8%	nt	nt	nt	nt	2
Cc1ccc(C)c(N2CCN(C(=O)C3CCCN(c4ncnc5c4nc4n5CCCCC4)C3)CC2)c1 (stereo not drawn)	-9%	-18%	15µM*	-18%	-1%	0
COc1cc(C(=O)Nc2ccc(-c3nc4cc(C)ccc4o3)cc2)cc(OC)c1OC	-7%	nt	nt	nt	nt	5
COc1ccc(-n2c(C)cc(/C=C3\SC(=O)NC3=O)c2C)cc1	?	8%	?	-24%	6%	3
CCN(CC)S(=O)(=O)c1cccc(NC(=O)CCNC(=O)c2ccc([N+](=O)[O-])cc2)c1	4%	-9%	23µM*	-8%	3%	2
Cc1ccc(SCC(=O)NC(C)(C#N)C2CC2)c(C)c1 (stereo not drawn)	35µM*	nt	nt	nt	nt	-7
Cc1cc2oc(=O)cc(CN3CCCCC3)c2cc1C(C)C	?	9%	-13%	-1%	1%	3
COc1ccc(NC(=O)C#Cc2ccccc2)cc1	14%	13%	-27%	-11%	14µM*	-4
O=C(COc1ccc(Cl)cc1)Nc1cccc(S(=O)(=O)NC2=NCCCCC2)c1	?	3%	26µM*	-18%	0%	-3
